Laboratory results from the supplement of paper PMC13380429.

Test system: Vero E6 infected with SARS-CoV-2
Test: inhibition of SARS-CoV-2 cytopathic effect; higher = more antiviral protection, active = above 15
Conditions: 48 h

Measured: inhibition of SARS-CoV-2 cytopathic effect

CN(C)CCCN1c2ccccc2Sc2ccc(Cl)cc21 [chlorpromazine]
inactive: 1 nM -0.39% | 8.33 nM 2.71% | 100 nM 1.5% | 833.33 nM 2.32% | 10000 nM 7.04%

CCN(CC)Cc1cc(Nc2ccnc3cc(Cl)ccc23)ccc1O [amodiaquine]
inactive: 1 nM 3.02% | 8.33 nM 3.97% | 100 nM 0.97% | 833.33 nM -1.05%
active: 10000 nM 44.7%

CNCCCCOc1ccccc1Cc1ccccc1 [bifemelane]
inactive: 1 nM -0.64% | 8.33 nM 0.99% | 100 nM 1.41% | 833.33 nM -0.82% | 10000 nM -1.85%

COc1cc(C)[nH]c(=O)c1CNC(=O)c1c(C)n([C@H](C)C2CCOCC2)c2ccccc12
inactive: 1 nM -1.12% | 8.33 nM -1.57% | 100 nM 0.4% | 833.33 nM -4.34% | 10000 nM -4.06%

O=C(O)C(O)Cc1ccc(O)c(O)c1 (stereo not given) [sodium-danshensu]
inactive: 1 nM 1.07% | 8.33 nM -0.48% | 100 nM 2.17% | 833.33 nM -0.61% | 10000 nM -1.7%

CCC1(c2ccc(N)cc2)CCC(=O)NC1=O (stereo not given) [aminoglutethimide]
inactive: 1 nM -0.9% | 8.33 nM 2.8% | 100 nM 3.28% | 833.33 nM 2.95% | 10000 nM 2.93%

CC(C)(C(=O)O)c1ccc(C(O)CCCN2CCC(C(O)(c3ccccc3)c3ccccc3)CC2)cc1 (stereo not given) [fexofenadine]
inactive: 1 nM 0.81% | 8.33 nM -0.73% | 100 nM -0.49% | 833.33 nM 1.17% | 10000 nM 2.18%

C=CCNC(=O)c1cc([N+](=O)[O-])cc2c(=O)[nH]c(Nc3ccc(Cl)c(Cl)c3)nc12
inactive: 1 nM 0.56% | 8.33 nM 4.08% | 100 nM -1.8% | 833.33 nM 9.51% | 10000 nM 1.19%

O=C(O[C@H]1CN2CCC1CC2)N(Cc1cc(F)c(F)c(F)c1)c1cccc(F)c1 [tarafenacin]
inactive: 1 nM 1.69% | 8.33 nM -0.35% | 100 nM 2.28% | 833.33 nM -1.46% | 10000 nM -7.54%

CCCCCCCCc1ccc(CCC(N)(CO)CO)cc1 [fingolimod]
active: 10000 nM 15.2%
inactive: 1 nM 0% | 8.33 nM 2.1% | 100 nM -0.53% | 833.33 nM -4%

CC[C@H](c1ccc(O)cc1)[C@@H](CC)c1ccc(O)cc1 [hexestrol]
inactive: 1 nM -3.59% | 8.33 nM -0.58% | 100 nM -0.76% | 833.33 nM -3.14% | 10000 nM 2.9%

Cc1cccc(C)c1-n1c(=O)c2cnc(Nc3ccc(N4CCN(C)CC4)cc3)nc2n2c3ccccc3nc12
inactive: 1 nM -1.2% | 8.33 nM -0.67% | 100 nM -2.31% | 833.33 nM 0.21% | 10000 nM -3.38%

Oc1cccc2cccnc12 [oxyquinoline]
inactive: 1 nM -1.21% | 8.33 nM -0.58% | 100 nM 0.04% | 833.33 nM 2.84% | 10000 nM -0.31%

O[C@@H](Cc1ccncc1)C(Cl)(Cl)Cl
inactive: 1 nM 0.9% | 8.33 nM 1.38% | 100 nM 3.16% | 833.33 nM 0.72% | 10000 nM 0.84%

CC(C)C[C@H](NC(=O)[C@H](Cc1ccccc1)NC(=O)c1cnccn1)B(O)O [bortezomib]
inactive: 1 nM 1.7% | 8.33 nM 11% | 10000 nM 12.7%
active: 100 nM 32.8% | 833.33 nM 27.1%

CC(=O)[C@]1(N)Cc2c(O)c3c(c(O)c2[C@@H](O[C@H]2C[C@H](O)[C@H](O)CO2)C1)C(=O)c1ccccc1C3=O [amrubicin]
inactive: 1 nM 2.67% | 8.33 nM -2.31% | 100 nM -3.18% | 833.33 nM -3.9% | 10000 nM -0.58%

CCCC(=O)C1(c2ccccc2)CCN(C(=O)[C@@H](Cc2ccc(OC)cc2)NC(=O)[C@@H](N)Cc2cncn2C)CC1
inactive: 1 nM 0.65% | 8.33 nM -1.21% | 100 nM 0.17% | 833.33 nM -1.38% | 10000 nM 0.37%

CN(C)N(C)C(=O)[C@@]1(Cc2ccccc2)CCCN(C(=O)[C@@H](Cc2c[nH]c3ccccc23)NC(=O)C(C)(C)N)C1 [anamorelin]
inactive: 1 nM -0.24% | 8.33 nM -1% | 100 nM 9.14% | 833.33 nM -2.12% | 10000 nM -0.05%

CC(C)(C)c1ccc(/C=C/C(=O)Nc2ccc3c(c2)OCCO3)cc1
inactive: 1 nM -2.25% | 8.33 nM 0.94% | 100 nM 1.24% | 833.33 nM -0.32% | 10000 nM -0.3%

CCc1cc(Cl)c(OC)c(C(=O)NC[C@@H]2CCCN2CC)c1O [eticlopride]
inactive: 1 nM -0.43% | 8.33 nM -0.67% | 100 nM 1.17% | 833.33 nM 0.92% | 10000 nM 3.78%

FC(F)(F)c1ccc(CNc2ccc(Cc3c[nH]c4ncccc34)cn2)cc1
inactive: 1 nM 3.02% | 8.33 nM 0.15% | 100 nM 0.15% | 833.33 nM -0.39% | 10000 nM -1.01%

CC(C)(NS(=O)(=O)c1ccc(Oc2ccc(F)cc2)cc1)C(=O)NO
inactive: 1 nM 3.55% | 8.33 nM 0.75% | 100 nM 2.56% | 833.33 nM 0.48% | 10000 nM -0.6%

OCCN1CCN(CCCN2c3ccccc3Sc3ccc(C(F)(F)F)cc32)CC1 [fluphenazine]
inactive: 1 nM -8.05% | 8.33 nM -7.65% | 100 nM -6.69% | 833.33 nM -9.7%
active: 10000 nM 20.5%

CC(C)(CCCCCC(O)CCCCCC(C)(C)C(=O)O)C(=O)O [bempedoic-acid]
inactive: 1 nM 0.91% | 8.33 nM 0.43% | 100 nM 0.18% | 833.33 nM 0.98% | 10000 nM 1.16%

CCCN(CCC)[C@H]1CCc2ccc(O)cc2C1 [7-hydroxy-DPAT]
inactive: 1 nM 0.73% | 8.33 nM 2.39% | 100 nM 0.54% | 833.33 nM -0.29% | 10000 nM 0.48%

C=CCOc1ccccc1OCC(O)CNC(C)C (stereo not given) [oxprenolol]
inactive: 1 nM 1.58% | 8.33 nM -0.87% | 100 nM -1.99% | 833.33 nM -0.79% | 10000 nM -0.79%

CC#C[C@]1(O)CC[C@H]2[C@@H]3CCC4=CC(=O)CCC4=C3[C@@H](c3ccc(N(C)C)cc3)C[C@@]21C [mifepristone]
inactive: 1 nM -1.56% | 8.33 nM 0.62% | 100 nM 3.53% | 833.33 nM -4.55% | 10000 nM 8.14%

CC(C)Nc1cc(-c2c[nH]c(C(=O)N[C@H](CO)c3cccc(Cl)c3)c2)c(Cl)cn1
inactive: 1 nM -2.18% | 8.33 nM 0.33% | 100 nM -2.23% | 833.33 nM -5.21% | 10000 nM -6.01%

Cc1n[nH]c2ccc(-c3cncc(OC[C@@H](N)Cc4ccccc4)c3)cc12
inactive: 1 nM 1.18% | 8.33 nM 0.14% | 100 nM 4.58% | 833.33 nM 4.63% | 10000 nM -13.2%

Cc1c(CN2CCN(C(=O)[C@H](C)O)CC2)sc2c(N3CCOCC3)nc(-c3cnc(N)nc3)nc12
inactive: 1 nM -0.71% | 8.33 nM 0.05% | 100 nM 0.57% | 833.33 nM -5.06% | 10000 nM -12.7%

COc1ccnc2[nH]cc(C(=O)C(=O)N3CCN(C(=O)c4ccccc4)C[C@H]3C)c12
inactive: 1 nM 1.91% | 8.33 nM -1.88% | 100 nM -0.3% | 833.33 nM 0.28% | 10000 nM 1.74%

CC(=O)O[C@]1(C(C)=O)CC[C@H]2[C@@H]3C=C(C)C4=CC(=O)CC[C@]4(C)[C@H]3CC[C@@]21C [megestrol-acetate]
inactive: 1 nM -0.56% | 8.33 nM -0.6% | 100 nM -1.59% | 833.33 nM -0.54% | 10000 nM 0.33%

Cc1sc(C)c2c1CCC=C2c1c[nH]cn1
inactive: 1 nM -1.05% | 8.33 nM -1.35% | 100 nM -1.5% | 833.33 nM -2.81% | 10000 nM -2.28%

CN[C@@H](C)C(=O)N[C@H](C(=O)N1CCC[C@H]1c1nc(C(=O)c2ccc(F)cc2)cs1)C1CCCCC1
inactive: 1 nM 1.96% | 8.33 nM 2.97% | 100 nM 0.97% | 833.33 nM -3.07% | 10000 nM -4.24%

C[C@H](CCC(=O)O)[C@H]1CC[C@H]2[C@@H]3[C@H](O)C[C@@H]4C[C@H](O)CC[C@]4(C)[C@H]3C[C@H](O)[C@]12C [cholic-acid]
inactive: 1 nM -0.3% | 8.33 nM 0.75% | 100 nM 0.02% | 833.33 nM -0.84% | 10000 nM 0.54%

COc1cccc(CCc2ccccc2OCC(CN(C)C)OC(=O)CCC(=O)O)c1 (stereo not given) [sarpogrelate]
inactive: 1 nM -0.45% | 8.33 nM -1.71% | 100 nM -2.81% | 833.33 nM -0.22% | 10000 nM -1.72%

O=C(OCCN1CCOCC1)C1(c2ccccc2)CCCCC1
inactive: 1 nM 3.24% | 8.33 nM 2.9% | 100 nM 1.04% | 833.33 nM 4.21% | 10000 nM 1.59%

CC(C(=O)O)c1ccc2c(c1)[nH]c1ccc(Cl)cc12 (stereo not given) [carprofen]
inactive: 1 nM 4.44% | 8.33 nM 2.85% | 100 nM -6.45% | 833.33 nM 4.46% | 10000 nM 3.76%

CNc1cc2[nH]c(=O)n(-c3ccc(NC(=O)NS(=O)(=O)c4ccc(Cl)s4)cc3)c(=O)c2cc1F [elinogrel]
inactive: 1 nM 3.26% | 8.33 nM 1.24% | 100 nM -3.68% | 833.33 nM 3.74% | 10000 nM -1.62%

NC(=O)NO [hydroxyurea]
inactive: 1 nM 0.66% | 8.33 nM -0.23% | 100 nM 0.03% | 833.33 nM 0.46% | 10000 nM 1.29%
